Among the test systems are NCI-H23 lung; NCI-H226 lung; NCI-H322M lung; HOP-62 NSCLC; NCI-H460 lung; NCI-H522 lung; A549/ATCC NSCLC; 786-0 renal; COLO 205 colon; DU-145 prostate; K-562 leukemia; MALME-3M melanoma; MDA-MB-231 breast; RXF 393 renal; SF-268 CNS; SF-295 CNS; SF-539 CNS; UACC-257 melanoma; M14 melanoma; HCT-15 colon.
Common to all, as to assay: NCI-60 one-dose screen, 48 h (100 = growth as untreated, 0 = no growth, -100 = all killed)
Common to all, as to conditions: 10 µM

About 83,000 compounds went through this panel and 20% of them were active in at least one assay; those are over-represented in the sample as a whole.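 96-well plates, one dose, 48 hours. Percent growth reported; active if below 10.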 Unmarked numbers belong to inactive results. The source made the active and inactive calls.

As for `COc1ccc(-c2nc(-c3nc4cc(Cl)c(F)cc4[nH]3)c3ccccn23)cc1`, the growth is 85.8% in the assay with NCI-H23 lung; 85.1% in the assay with NCI-H226 lung; 69.6% in the assay with NCI-H322M lung; 89.5% in the assay with HOP-62 NSCLC; 81.1% with NCI-H460 lung; 39.5% with NCI-H522 lung. For the same compound, the growth in the assay on A549/ATCC NSCLC was 49.4%; in the assay with 786-0 renal, 79.9%; in the assay with COLO 205 colon, 79.1%; with DU-145 prostate, 80.3%; with K-562 leukemia, 40.3%; in the assay with MALME-3M melanoma it was 97.4%. Moreover, the growth was 57.5% in the assay on MDA-MB-231 breast; 87.8% with RXF 393 renal; 75.3% in the assay on SF-268 CNS; 45.1% with SF-295 CNS; 92.8% in the assay on SF-539 CNS; 61.9% in the assay with UACC-257 melanoma. For the same compound, the growth was 66.2% with M14 melanoma and 59.5% in the assay on HCT-15 colon.

For `CCCC1(CC(=O)O)OCCc2c1[nH]c1ccccc21` (stereo not given), the growth in the assay with NCI-H23 lung is 93.4%; in the assay with NCI-H226 lung, 98.4%; in the assay with NCI-H322M lung, 109%; in the assay with HOP-62 NSCLC, 107%; in the assay on NCI-H460 lung, 109%; in the assay with NCI-H522 lung, 37.2%. Further, the growth in the assay with A549/ATCC NSCLC was 99.3%; with 786-0 renal, 103%; with COLO 205 colon, 229%; in the assay with DU-145 prostate, 114%; with K-562 leukemia, 156%; with MALME-3M melanoma it was 98.8%. In addition, the growth is 103% in the assay with MDA-MB-231 breast; 100% in the assay on RXF 393 renal; 103% with SF-268 CNS; 102% in the assay on SF-295 CNS; 112% with SF-539 CNS; 103% in the assay on UACC-257 melanoma. For the same compound, the growth is 112% in the assay on M14 melanoma and 107% in the assay with HCT-15 colon.

In the case of `O=C(Nc1cccc(-n2cc(-c3ccncc3)c(-c3cc(O)cc(Cl)c3)n2)c1)Nc1ccc(Cl)c(C(F)(F)F)c1`, the growth was 10.5% with NCI-H23 lung; 41.2% in the assay on NCI-H226 lung; 45% in the assay with NCI-H322M lung; 8.99% (active) in the assay on HOP-62 NSCLC; 3.75% (active) with NCI-H460 lung; -16% (active) in the assay with NCI-H522 lung. Further, the growth in the assay on A549/ATCC NSCLC is 8.81% (active); in the assay on 786-0 renal, -29.8% (active); with COLO 205 colon, 63.4%; in the assay on DU-145 prostate it was 18.7%; in the assay on K-562 leukemia, 5.24% (active); with MALME-3M melanoma it was -24.9% (active). Also, the growth is -47.3% (active) in the assay on MDA-MB-231 breast; -49.5% (active) in the assay on RXF 393 renal; 42.1% in the assay with SF-268 CNS; 14.3% with SF-295 CNS; 32.6% in the assay on SF-539 CNS; -40% (active) in the assay on UACC-257 melanoma. Also, the values for the growth in the assay with M14 melanoma and in the assay with HCT-15 colon were -16.8% (active) and 5.79% (active), respectively.

As to `Nc1cc2c(cc1Cl)-c1ccc([N+](=O)[O-])cc1/C2=N\O`, the growth in the assay on NCI-H23 lung is 83.4%; in the assay with NCI-H226 lung, 93.3%; in the assay on NCI-H322M lung, 50.1%; with HOP-62 NSCLC, 111%; in the assay with NCI-H460 lung, 48.8%; in the assay with NCI-H522 lung, 69.8%. The growth in the assay on A549/ATCC NSCLC is 59.2%; in the assay on 786-0 renal, 90.8%; in the assay with COLO 205 colon it was 109%; with DU-145 prostate it was 63%; in the assay on K-562 leukemia it was 30.5%; in the assay on MALME-3M melanoma, 90.7%. In addition, the growth is 105% in the assay on MDA-MB-231 breast; 104% with RXF 393 renal; 79.1% with SF-268 CNS; 74.8% in the assay with SF-295 CNS; 75.9% in the assay with SF-539 CNS; 103% in the assay on UACC-257 melanoma. Moreover, the growth in the assay on M14 melanoma was 78.2%; in the assay on HCT-15 colon it was 62.9%.

Regarding `CCOC(=O)CCC(NC(=O)c1ccc(N)cc1)C(=O)OCC` (stereo not given), the growth was 99.1% in the assay on NCI-H23 lung; 103% in the assay with NCI-H226 lung; 108% in the assay with NCI-H322M lung; 96% in the assay with HOP-62 NSCLC; 118% with NCI-H460 lung; 80.5% in the assay on NCI-H522 lung. Moreover, the growth with A549/ATCC NSCLC was 99.4%; in the assay on 786-0 renal, 110%; in the assay with COLO 205 colon it was 105%; in the assay with DU-145 prostate it was 112%; with K-562 leukemia, 112%; with MALME-3M melanoma, 88.2%. The growth with MDA-MB-231 breast is 126%; in the assay on RXF 393 renal, 129%; with SF-268 CNS, 99.7%; in the assay on SF-295 CNS it was 136%; with SF-539 CNS, 97.6%; in the assay with UACC-257 melanoma, 101%. Besides, the values for the growth with M14 melanoma and with HCT-15 colon were 91.3% and 98.7%, respectively.

Take `COc1ccc(N2C(=O)C3c4[nH]c5ccc(OCc6ccccc6)cc5c4C4CCC(C(C)C)CC4C3C2=O)cc1` (stereo not given): the growth is 104% with NCI-H23 lung; 104% in the assay with NCI-H226 lung; 102% in the assay with NCI-H322M lung; 113% in the assay with HOP-62 NSCLC; 103% in the assay with NCI-H460 lung; 34.6% in the assay on NCI-H522 lung. Besides, the growth with A549/ATCC NSCLC is 99.4%; with 786-0 renal, 97.6%; in the assay with COLO 205 colon, 102%; in the assay with DU-145 prostate, 113%; with K-562 leukemia it was 117%; in the assay with MALME-3M melanoma, 107%. The growth in the assay on MDA-MB-231 breast was 101%; in the assay on RXF 393 renal, 102%; with SF-268 CNS, 96.7%; in the assay on SF-295 CNS, 114%; with SF-539 CNS, 118%; in the assay with UACC-257 melanoma it was 96.1%. In addition, the growth in the assay with M14 melanoma was 124%; in the assay with HCT-15 colon it was 16.3%.

For `Fc1cc(C(F)(F)F)ccc1-c1cncnc1NC1CCCCCC1`, the growth with NCI-H23 lung is 92.6%; with NCI-H226 lung, 82.6%; with NCI-H322M lung, 104%; with HOP-62 NSCLC, 93.1%; in the assay on NCI-H460 lung it was 102%; with NCI-H522 lung, 91.3%. Moreover, the growth in the assay with A549/ATCC NSCLC was 85.4%; with 786-0 renal, 97.9%; in the assay with COLO 205 colon, 105%; with DU-145 prostate, 101%; in the assay on K-562 leukemia it was 91.3%; with MALME-3M melanoma, 118%. For the same compound, the growth with MDA-MB-231 breast was 91%; in the assay with RXF 393 renal, 88.5%; with SF-268 CNS it was 115%; with SF-295 CNS it was 94.5%; in the assay with SF-539 CNS it was 94.8%; in the assay with UACC-257 melanoma it was 93.9%. In addition, the growth in the assay with M14 melanoma was 105%; with HCT-15 colon, 95.6%.

With `COc1ccc(-n2c(SCc3cc(OC)c(OC)c(OC)c3)nc3ccc(C)cc3c2=O)cc1`, the growth in the assay on NCI-H23 lung was 69.2%; in the assay on NCI-H226 lung, 73.4%; in the assay with NCI-H322M lung, 80.3%; with HOP-62 NSCLC, 65.2%; in the assay on NCI-H460 lung it was 73.8%; with NCI-H522 lung, 39.4%. Besides, the growth is 51% with A549/ATCC NSCLC; 84.1% with 786-0 renal; 32.7% in the assay with COLO 205 colon; 94.9% with DU-145 prostate; 16.9% in the assay on K-562 leukemia; 59.7% in the assay on MALME-3M melanoma. Besides, the growth with MDA-MB-231 breast is 59.8%; in the assay on RXF 393 renal it was 52.8%; in the assay on SF-268 CNS, 80.6%; in the assay on SF-295 CNS, 51.4%; in the assay on SF-539 CNS, 77.7%; in the assay on UACC-257 melanoma, 77.3%. Further, the results for the growth in the assay on M14 melanoma and in the assay with HCT-15 colon were 53.8% and 33.6%, respectively.

For the origin of these results see PubChem BioAssay (NCI).
